High-throughput results: PubChem BioAssay, National Center for Advancing Translational Sciences (NCATS)
LASV entry inh = qHTS for Inhibitors of binding or entry into cells for Lassa Virus. Lassa virus pseudotype entry inhibition, cell reporter. Potency, µM (top dose mostly 37.9 µM), for the others: at the top dose activity change, negative = inhibition, actives largely listed as inhibitors. hit rate 1.2% among 300,000; calls by dose curve; tested in HEK293 cells; note: potency is the fitted concentration of half-maximal effect; nearly all actives have a fitted effect of over 50% in size
FMDV inh = High Throughput Screening for Foot and Mouth Disease Virus Antivirals. FMDV antiviral cell-based qHTS. hit rate 1.2% among 410,000. Potency, µM (titrated, usually from 57.9 µM), inactives show at the highest dose activity change, negative = inhibition, most hits filed as inhibitors; calls by dose curve; tested in HEK293T cells; note: read-out not given here; potency is the fitted concentration of half-maximal effect; nearly all actives have a fitted effect of over 45% in size
Marburg entry inh = qHTS for inhibitors of binding or entry into cells for Marburg Virus | Marburg virus pseudotyped entry inhibition, cell reporter | Potency, µM (titrated, usually from 37.8 µM), for the others: at the highest dose activity change, negative = inhibition, most hits filed as inhibitors | hit rate 1.8% among 300,000 | AID 540276, 2011; calls by dose curve; tested in HEK293 cells; note: potency is the fitted concentration of half-maximal effect
HCMV antiviral = qHTS Assay for inhibitors of the human cytomegalovirus (HCMV) | activity change, negative = inhibition, % at 57.5 µM | hit rate 4.5% among 410,000 | HFF cells, HCMV-luciferase reporter, 72 h; active compounds read low; in the data active = activity change below about -60%; inconclusive = no clear call, values can overlap the other calls; inactive = above about -39%
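Cell-based, HFFs, 1000 cells/well, 16 h 37C; cpds in DMSO + HCMV-luc, MOI 1 PFU/cell; 72 h 37C; OneGlo luminescence after 5 min RT; norm. to buffer vs Salinomycin 10uM.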
HCV inh = qHTS Assay for Inhibitors of Hepatitis C Virus (HCV). AID 651820, 2012. hit rate 3.4% among 340,000. Potency, µM (highest dose often 41.8 µM), inactives show at the highest dose activity change, negative = inhibition, actives largely listed as inhibitors. Huh7.5.1 HCVcc-Cre infection, luciferase reporter, 44 h; active = well fitted inhibition curve with a large enough effect; inconclusive = small, poorly fitted or top-dose-only effect, or another doubt; inactive = no such curve, though single readings can be large or run the other way; note: potency is the fitted concentration of half-maximal effect
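Infectious HCVcc-Cre (~0.5 moi) was added to cells just after compound, with cells seeded 4 h earlier at 1,000 per well. Luciferase activity after 44 h culture reported infection; substrate was incubated 15 min at room temperature before reading.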
* hit, by the source's call; ? = inconclusive; · = not tested or not shown; + = active, no number; [ ] = dose if it differs, or a comment. Rows were chosen to be rich in hits. Some 7.9% of all compounds tested hit in one or more screens of this group. % is set by controls: 0 for no effect and ±100 for the full control effect.

SMILES	LASV entry inh	FMDV inh	Marburg entry inh	HCMV antiviral	HCV inh
Cc1ccc(S(=O)(=O)CCc2nnc(NC(=O)CCl)s2)cc1C	?	-4%	?	-78*	?
COc1ccc(CCNC(=O)c2ccc([N+](=O)[O-])cc2Cl)cc1OC	6%	-20%	-30%	-18	-23%
Cc1cccc(N/C(N)=N/c2nc3c(c(=O)[nH]2)CCCC3)c1	4%	4%	-45%	8	-6%
Cn1cc([N+](=O)[O-])c(C(=O)Nc2ccc(-c3nc4ccccc4[nH]3)cc2)n1	4%	43%	?	-73*	-3%
CC(=O)Nc1ccc(-c2ccc(NC(C)=O)cc2)cc1	17%	59%	?	20	8%
CCOC(=O)CN1C(=O)NC(c2cccc(F)c2)C(C(C)=O)=C1C (stereo not drawn)	·	·	13%[14.2 µM]	·	·
CCOC(=O)c1csc(N)c1-c1ccc([N+](=O)[O-])cc1	·	-16%	·	-71*	?
FC(F)(F)c1nnc2c(Sc3ccccn3)nc3ccccc3n12	1%	6%	-19%	-3	?
COCC(C)Nc1ncnc2c1cnn2-c1cccc(Cl)c1 (stereo not drawn)	?	30%	·	100	·
Cc1[nH]n(C(N)=S)c(=O)c1N=Nc1ccc(S(=O)(=O)N2CCCC2)cc1	10%	0%	18%[46.1 µM]	-30	-2%
COc1cc(=O)n2c(c1C(=O)NCc1ccco1)CCN(Cc1cccc(C(F)(F)F)c1)CC2	·	-8%	·	·	·
CCCN(CCC)C(=O)CSc1nc2n[nH]c(C)c2c(=N)n1-c1ccc(OC)cc1	?	22µM*	?	28	?
COc1cccc(-c2cc(C(=O)NCc3ccccc3)[nH]n2)c1	7.9µM*	50%	·	52	·
CCOc1ccccc1CNc1ncnc2c1nc1n2CCCC1	?	-1%	·	-81*	·
COc1ccc(N2CCN(S(=O)(=O)c3ccc(OC)c(C(=O)N4CCCCC4)c3)CC2)cc1	·	-27%	?	-32	13µM*
CC(C)c1nnc(NC(=O)CSc2nc3ccccc3s2)s1	-5%	19%	3%	-73*	11%
COC(=O)c1c(N)n(-c2ccc(NC(C)=O)cc2)c2nc3ccccc3nc12	-6%	-29%	-1%	-66*	?
Cc1cc(C)nc(/N=C(\N)Nc2ccccc2-c2ccccc2)n1	-20%	18µM*	?	?	?
COc1ccccc1NS(=O)(=O)c1cc(NC(=O)c2ccccc2C)ccc1N1CCOCC1	?	67%	?	-14	-8%
CCOC(=O)C1NC2CCC(OCC)CC2C1CCCN1C(=O)C2=C(CCCC2)C1=O (stereo not drawn)	·	·	-4%	·	·
COc1cccc(Nc2ncc3nc(-c4cc(F)cc(F)c4)c(=O)n(C4CC4)c3n2)c1	·	-13%	·	·	·
C[C@H](NC(=O)N1CCn2c1nc1ccccc12)C(=O)N1CCCCC1	·	11%	·	+	10%
COc1ccccc1/C=C/c1nc2ccccc2n1C(C)C	-1%[46.1 µM]	12%	12%[46.1 µM]	71	·
CC[C@]1(O)CC(O[C@@H]2CC(N(C)C)C(O)C(C)O2)c2c(cc3c(c2O)C(=O)c2c(O)ccc(O)c2C3=O)C1C(=O)OC (stereo partly drawn)	·	-8%	·	·	·
Cc1cc(/C=C(\C#N)C(=O)Nc2ccccc2)c(C)n1-c1ccc(C(=O)O)cc1	·	-24%	·	-17	?
SMILES	LASV entry inh	FMDV inh	Marburg entry inh	HCMV antiviral	HCV inh
Cc1c(-c2nsc(NC(=O)c3ccc(Cl)cc3)n2)nnn1-c1ccc(C(C)C)cc1	-1%[46.1 µM]	-14%	·	-79*	·
Cc1cc(OCCCn2c(CCNC(=O)C3CCCCC3)nc3ccccc32)ccc1Cl	-25%[46.1 µM]	-4%	?	-73*	·
CC(C)c1ccc(NC(=O)c2csnn2)cc1	9.2µM*	-2%	?	85	14µM*
Nc1c(N(C(=O)Nc2ccc(Cl)c(Cl)c2)C2CCCC2)c(=O)[nH]c(=O)n1Cc1ccccc1	?	?	7%	-12	11µM*
CCCC1=Nc2cc(C(=O)NC3CCCC3)ccc2Sc2ccc(C)cc21	?	-15%	?	-79*	·
CC(C(=O)Nc1ccccc1Cl)N(c1ccccc1)S(C)(=O)=O (stereo not drawn)	-9%	11%	5%[46.1 µM]	28	2%
Cc1c(/C=N\NC(=O)C2(C)CC2(Cl)Cl)cnn1C (stereo not drawn)	-1%	-2%	?	-20	16%
O=C(N=Nc1c(O)[nH]c2ccccc12)c1cccc(S(=O)(=O)Nc2ccccc2Cl)c1	·	26%	·	-72*	8%
COc1cc(C(=O)NNC(=O)Nc2ccc([N+](=O)[O-])cc2)cc(OC)c1OC	-7%[46.1 µM]	-4%	-26%[46.1 µM]	-5	13%
CC(=O)CSc1ncnc2sc3c(c12)CCC(C)C3 (stereo not drawn)	2%	31%	-21%	11	?
COC(=O)C1=C(C)NC(C)=C(C(=O)OC(C)(C)CN(C)CCC(c2ccccc2)c2ccccc2)C1c1cccc([N+](=O)[O-])c1 (stereo not drawn)	8.2µM*	·	?	·	·
COc1ccc(S(=O)(=O)N2CCOCC2)cc1NC(=O)C1CCN(S(=O)(=O)c2ccc(Cl)cc2)CC1	-28%	0%	?	-14	-10%
Cc1ccc(N2CCN(S(=O)(=O)N3CCCCC3)CC2)cc1C	-4%	-11%	12%[46.1 µM]	-69*	2%
CC(=C/c1ccccc1)/C=N/Nc1nc(N2CCCCC2)nc(N2CCCCC2)n1	-9%	-7%	-2%	-19	3%
CCCCOc1ccc(CS[C@@H](CC(=O)O)C(=O)O)cc1	·	·	5%	·	·
CCS(=O)(=O)N1CCC(C(=O)NCCCN2CCN(c3ccccc3F)CC2)CC1	-8%	·	-18%	-20	-20%
COC(=O)c1c(C(=O)OC)c(-c2ccc(OC)cc2)n2c1CS(=O)(=O)C2	·	-1%	·	-74*	-3%
COc1ccc(CNC(=O)CCc2c(C)nc3cc(-c4ccc(OC)cc4OC)nn3c2C)cc1	6%[46.1 µM]	2%	-8%[46.1 µM]	-7	·
CCOC(=O)c1c(/N=C/N(C)C)sc2c1CCC2	-14%	0%	?	33	?
COc1ccc(/C=N/Nc2nncc3ccccc23)cc1	?	3.5µM*	?	98	?
O=c1[nH]c(C2CCN(S(=O)(=O)c3ccc4c(c3)OCCO4)CC2)nc2c1nnn2Cc1c(F)cccc1Cl	6%[46.1 µM]	0%	16%[46.1 µM]	-75*	-6%
Cc1ccc(NC(=O)c2sc(-n3nc(C)c(Cc4ccc5c(c4)OCO5)c3C)nc2C)cc1C	-10%[46.1 µM]	-4%	-1%[46.1 µM]	-113*	·
COc1cccc(CNC(=O)CSc2nnc(C)c3c(C)n(-c4ccccc4)nc23)c1OC	-2%[46.1 µM]	?	·	-19	·
O=c1cnc2cnc(Nc3ccccc3)nc2n1Cc1cccs1	·	-2%	·	·	·
CC(=O)[C@]1(O)Cc2c(O)c3c(c(O)c2[C@@H](O[C@H]2C[C@H](N)[C@H](O)[C@H](C)O2)C1)C(=O)c1c(O)cccc1C3=O	0.16µM*	·	0.056µM*	·	·
